Shiga toxin inh: Shiga toxin inhibition; inhibition, % at 38.7 µM; hit rate 9.2% among 290,000; AID 2315; Vero cells, Shiga toxin protein synthesis inhibition reporter; in the data active = inhibition mostly above about 28%, no sharp cut-off; inactive = mostly below about 43%
Marburg entry inh: inhibitors of Marburg virus binding or cell entry | Potency, µM (top dose mostly 37.8 µM), most hits filed as inhibitors | hit rate 1.8% among 300,000 | Marburg virus pseudotyped entry inhibition, cell reporter | AID 540276; calls by dose curve; tested in HEK293 cells
Pf growth 96h: P. falciparum growth inhibition at 96 hour, primary screen for plastid delayed-death inhibitors | P. falciparum luciferase reporter growth, 96 h | Potency, µM (doses to about 28.7 µM), hits mostly inhibitors | hit rate 6.9% among 320,000
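Infected RBCs, 2% Hct / 0.05% parasitemia final; luciferase-reporter P. falciparum; cpd 96 h, 37 C, 5% CO2; luciferase detection reagent; luminescence.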
LASV entry inh: blocks Lassa virus binding to or entry into cells; hit rate 1.2% among 300,000; AID 540256; Lassa virus pseudotype entry inhibition, cell reporter; Potency, µM (top dose mostly 37.9 µM), usual class: inhibitors; calls by dose curve; tested in HEK293 cells; note: nearly all actives have a fitted effect of over 50% in size
Cycloheximide cs: affects cycloheximide protein synthesis inhibition readout, counter-screen; AID 2314; hit rate 12% among 300,000; max response, %; cell reporter, cycloheximide protein synthesis inhibition counterscreen; in the data active = max response mostly above about 13%, no sharp cut-off; inactive = mostly below about 14%; note: read at 38.3 µM for the half of the compounds with a filed dose
Pf growth 48h: P. falciparum growth inhibition at 48 hours (one generation); P. falciparum luciferase growth in erythrocytes, 48 h; Potency, µM (titrated, usually from 28.7 µM), usual class: inhibitors; hit rate 5.9% among 310,000; AID 504832
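Here the parasites carry a stable luciferase gene and grow inside erythrocytes in Albumax-based RPMI medium with compound for one erythrocytic cycle. Activity is scored as loss of luminescent signal.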
A number is an active result; [ ] = another dose, or the depositor's remark. An excerpt weighted towards active compounds, which were near 19% of everything screened. Unless noted, calls come from the whole dose curve; as a rule, active = well fitted inhibition curve with a large enough effect; inconclusive = small, poorly fitted or top-dose-only effect, or another doubt; inactive = no such curve, though single readings can be large or run the other way.

What do the screens show for `COc1ccc(-n2cnc3ccccc32)cc1`?
Shiga toxin inh: inactive; Marburg entry inh: inconclusive; LASV entry inh: inconclusive; Cycloheximide cs: inactive; Pf growth 48h: inactive

Results for Clc1ccccc1/C=N/NC1=Nc2cccc3cccc1c23 ?
Shiga toxin inh: 66; Marburg entry inh: inconclusive; Pf growth 96h: inactive; LASV entry inh: inconclusive; Cycloheximide cs: 32; Pf growth 48h: inactive

What do the screens show for `CCOC(=O)N/N=C/c1c(F)cccc1F`?
Shiga toxin inh: 35.5; Marburg entry inh: inactive; Pf growth 96h: inactive; LASV entry inh: inactive; Cycloheximide cs: 25.4; Pf growth 48h: inactive

What do the screens show for `O=C(c1ccc2c(c1)N(Cc1ccccc1)CCS2)N1CCCCC1`?
Shiga toxin inh: inactive; Pf growth 96h: 0.74µM; Cycloheximide cs: inactive; Pf growth 48h: inconclusive

How did CCNC(=O)COC(=O)CNC(=O)c1cc(Cl)cc([N+](=O)[O-])c1 do in these assays?
Shiga toxin inh: inactive; Marburg entry inh: inconclusive; Pf growth 96h: inactive; LASV entry inh: inconclusive; Cycloheximide cs: inactive; Pf growth 48h: inactive

How did CCOc1ccc(/C=N/n2c(SC)nnc2-c2ccccc2)cc1OCC do in these assays?
Shiga toxin inh: inactive; Marburg entry inh: inconclusive; Pf growth 96h: inactive; LASV entry inh: inconclusive; Cycloheximide cs: inactive; Pf growth 48h: inactive

How did Oc1cccc(Nc2ncnc3c2oc2ccccc23)c1 do in these assays?
Shiga toxin inh: 93.2; Marburg entry inh: inconclusive; Pf growth 96h: inactive; LASV entry inh: inactive; Cycloheximide cs: 50.1; Pf growth 48h: inactive

How did O=C(CNC(=O)c1ccc(Br)cc1)NCC(=O)OCC(=O)c1ccc([N+](=O)[O-])cc1 do in these assays?
Shiga toxin inh: inactive; Marburg entry inh: inactive; Pf growth 96h: inactive; LASV entry inh: inactive; Cycloheximide cs: inactive; Pf growth 48h: inactive

What do the screens show for `N/C(=N\OC(=O)CC1CCCCC1)c1ccc(Cl)cc1`?
Shiga toxin inh: 73; Marburg entry inh: inactive; Pf growth 96h: inactive; LASV entry inh: inactive; Cycloheximide cs: 30; Pf growth 48h: inactive

Results for O=C(CC12CC3CC(CC(C3)C1)C2)N/N=C\c1ccc[nH]1 ?
Shiga toxin inh: inactive; Marburg entry inh: inactive; Pf growth 96h: inconclusive; LASV entry inh: inactive; Cycloheximide cs: inactive; Pf growth 48h: inactive

Results for CCc1ccc(C(=O)Nc2cc(C)ccc2F)s1 ?
Shiga toxin inh: 105; Marburg entry inh: inactive; Pf growth 96h: inactive; LASV entry inh: inactive; Cycloheximide cs: 70; Pf growth 48h: inactive[1.15 µM]

How did Cc1ccc(NC(=O)C2COc3ccccc3O2)nc1 (stereo not given) do in these assays?
Shiga toxin inh: inactive; Marburg entry inh: inactive; Pf growth 96h: inconclusive; LASV entry inh: inconclusive; Cycloheximide cs: 40

How did CS(=O)(=O)N(CC(=O)NC1CCCCCC1)Cc1ccccc1 do in these assays?
Shiga toxin inh: inactive; Marburg entry inh: inactive; Pf growth 96h: inactive; LASV entry inh: inactive; Cycloheximide cs: inactive; Pf growth 48h: inactive

What do the screens show for `COc1ccc(CN(C(=O)c2ccc(-c3ccccc3)[nH]2)C(C(=O)NCC2CCCO2)c2ccc(C)o2)cc1` (stereo not given)?
Shiga toxin inh: inactive; Marburg entry inh: inconclusive; Pf growth 96h: 6.6µM; LASV entry inh: inconclusive; Cycloheximide cs: inactive; Pf growth 48h: 8.3µM

Results for O=C(COC(=O)c1ccccc1Nc1ccc(SC(F)F)cc1)NCc1ccco1 ?
Shiga toxin inh: 63; Marburg entry inh: inactive; Pf growth 96h: inconclusive; LASV entry inh: inactive; Cycloheximide cs: 33; Pf growth 48h: inconclusive

How did CC12CCC(c3c(C(=O)O)nn(-c4ccc(F)cc4)c31)C2(C)C (stereo not given) do in these assays?
Shiga toxin inh: inactive; Marburg entry inh: inactive; LASV entry inh: inactive; Cycloheximide cs: inactive; Pf growth 48h: inactive

How did O=C(N/N=C/c1ccccc1Cl)c1n[nH]c2c1CCCC2 do in these assays?
Shiga toxin inh: 54; Marburg entry inh: 1.3µM; Pf growth 96h: inactive; LASV entry inh: inconclusive; Cycloheximide cs: 92; Pf growth 48h: inactive

How did CCOC(=O)C(NC(=O)CC)(Nc1ccccc1OC)C(F)(F)F (stereo not given) do in these assays?
Shiga toxin inh: inactive; Marburg entry inh: inactive; Pf growth 96h: inactive; LASV entry inh: inactive; Cycloheximide cs: 17; Pf growth 48h: inactive

Results for CC(c1ccccc1)n1cnc2ccccc21 (stereo not given) ?
Shiga toxin inh: inactive; Marburg entry inh: inactive; Pf growth 96h: inactive; LASV entry inh: inactive; Cycloheximide cs: inactive; Pf growth 48h: inactive

How did CSc1nc(N)c2ncn([C@H]3O[C@H](COP(=O)(O)OP(=O)(O)OP(=O)(O)O)[C@@H](O)[C@@H]3O)c2n1 do in these assays?
Marburg entry inh: inactive

How did Cc1ccc2c(c1)Cc1c(C(=O)NC3CCCCC3)nn(-c3ccc(Cl)cc3Cl)c1-2 do in these assays?
Shiga toxin inh: inactive; Cycloheximide cs: inactive

Results for O=C(c1cccc(C(F)(F)F)c1)C1CCCN(C(=O)C2CCOCC2)C1 (stereo not given) ?
Shiga toxin inh: inactive; Marburg entry inh: inactive; Pf growth 96h: inactive; LASV entry inh: inactive; Cycloheximide cs: 14; Pf growth 48h: inactive

Results for CCC(=O)Nc1ccc(C(=O)OCC(=O)c2cccs2)cc1 ?
Shiga toxin inh: 55.5; Marburg entry inh: inconclusive; Pf growth 96h: inactive; LASV entry inh: inactive; Cycloheximide cs: 31.1; Pf growth 48h: inactive

What do the screens show for `O=C(CSc1nnc2c(n1)[nH]c1ccccc12)Nc1cccc(S(=O)(=O)N2CCOCC2)c1`?
Shiga toxin inh: inactive; Pf growth 96h: 14.7µM; Cycloheximide cs: inactive; Pf growth 48h: inconclusive

How did Cc1ccc(S(=O)(=O)NCC(=O)NCC(=O)NCCc2ccccc2F)cc1C do in these assays?
Marburg entry inh: inactive; Pf growth 96h: inactive; LASV entry inh: inactive; Pf growth 48h: inconclusive

How did COc1ccc(-n2nnnc2SCC(=O)NC(=O)Nc2ccc3c(c2)OCCO3)cc1 do in these assays?
Shiga toxin inh: 92; Marburg entry inh: inconclusive; LASV entry inh: inactive; Cycloheximide cs: 21; Pf growth 48h: inactive

Results for COc1cccc(/C=C/c2nc(S(=O)(=O)c3ccccc3)c(N(C)C)o2)c1 ?
Shiga toxin inh: inactive; Pf growth 96h: inconclusive; Cycloheximide cs: inactive; Pf growth 48h: 10.4µM

What do the screens show for `COc1ccc(N2CCN(C3CCCN(S(=O)(=O)c4ccccc4)C3)CC2)cc1` (stereo not given)?
Shiga toxin inh: inactive; Marburg entry inh: inactive; Pf growth 96h: inactive; LASV entry inh: inactive; Cycloheximide cs: inactive; Pf growth 48h: inactive

How did COc1ccc(-c2nc3c(Br)c(N)c(Br)cc3o2)cc1 do in these assays?
Shiga toxin inh: inactive; Marburg entry inh: inactive; Pf growth 96h: inconclusive; LASV entry inh: inactive; Cycloheximide cs: inactive; Pf growth 48h: 2.3µM

How did NC(=O)c1ccc(NC(=O)CCc2nc3sc4c(c3c(=O)[nH]2)CCCC4)cc1 do in these assays?
Marburg entry inh: inactive; Pf growth 96h: inactive; LASV entry inh: inactive; Pf growth 48h: inactive

What do the screens show for `CC(C)c1ccc(O)c(NC(=S)NC(=O)c2ccc3c(c2)OCO3)c1`?
Shiga toxin inh: 99; Pf growth 96h: inconclusive; Cycloheximide cs: 53; Pf growth 48h: inconclusive

What do the screens show for `CS(=O)(=O)c1cccc(NC(=O)C2CC2)c1`?
Shiga toxin inh: inactive; Marburg entry inh: inactive; Pf growth 96h: inconclusive; LASV entry inh: inactive; Cycloheximide cs: inactive; Pf growth 48h: inactive

Bioassay records deposited in PubChem BioAssay by National Center for Advancing Translational Sciences (NCATS).
